PubChem BioAssay (EPA / NIEHS)
Results filed as inconclusive are left out. Activity calls are given as the source filed them. How the source made its calls: active means hit-call score of the fitted dose curve at least 0.9, where 1 is the maximum; inconclusive means response in the unintended direction; inactive means score below 0.9.

Experiments:
[1] = Tanguay_ZF_120hpf_MORT_legacy: (Legacy) Oregon State University Tanguay Lab 120 Hour Post-fertilization zebrafish Assay for Mortality (AID 2283633)
How it was run: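 Static waterborne exposure from 6 to 120 hpf at 28C of single dechorionated wild-type (5D) embryos per well, 0.64% DMSO final. Death recorded present/absent by brightfield at 24 and 120 hpf.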

[2] = Tanguay_ZF_120hpf_YSE_legacy: (Legacy) Oregon State University Tanguay Lab 120 Hour Post-fertilization zebrafish Assay for Yolk Sac Edema (AID 2283634)
How it was run: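 Presence or absence of yolk sac edema was recorded at 120 hpf in surviving larvae. These were wild-type Tropical 5D embryos, chorion removed at 4 hpf, held in static exposure at 28C from 6 hpf with 0.64% DMSO vehicle.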

[3] = Tanguay_ZF_120hpf_AXIS_legacy: (Legacy) Oregon State University Tanguay Lab 120 Hour Post-fertilization zebrafish Assay for Body Axis Malformation (AID 2283635)
How it was run: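 Binary scoring of axis defects at 120 hpf under brightfield, fitted positive versus DMSO. Tropical 5D embryos, chorion removed by pronase at 4 hpf, were singly exposed in sealed, dark plates at 28C from 6 hpf; DMSO 0.64% final.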

[4] = Tanguay_ZF_120hpf_EYE_legacy: (Legacy) Oregon State University Tanguay Lab 120 Hour Post-fertilization zebrafish Assay for Eye Malformation (AID 2283636)
How it was run: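 Dechorionated wild-type Tropical 5D zebrafish embryos were exposed statically from 6 hpf, one per well, to 120 hpf at 28C in sealed, foil-covered plates with 0.64% DMSO. Eye malformation was scored present/absent by brightfield microscopy against DMSO controls.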

[5] = Tanguay_ZF_120hpf_SNOU_legacy: (Legacy) Oregon State University Tanguay Lab 120 Hour Post-fertilization zebrafish Assay for Snout Malformation (AID 2283637)
How it was run: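 Tropical 5D wild-type zebrafish embryos, dechorionated with pronase at 4 hpf, were exposed singly from 6 hpf to 120 hpf statically at 28C in 0.64% DMSO. Snout malformation was scored present/absent by brightfield microscopy, fitted against DMSO.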

[6] = Tanguay_ZF_120hpf_JAW_legacy: (Legacy) Oregon State University Tanguay Lab 120 Hour Post-fertilization zebrafish Assay for Jaw Malformation (AID 2283638)
How it was run: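 Binary jaw-malformation call at 120 hpf by brightfield microscopy. Embryos (Tropical 5D strain, chorion removed at 4 hpf) were dosed statically at 6 hpf, one per well, at 28C with 0.64% DMSO. Embryos that died were not scored.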

[7] = Tanguay_ZF_120hpf_OTIC_legacy: (Legacy) Oregon State University Tanguay Lab 120 Hour Post-fertilization zebrafish Assay for Otic Vesicle Malformation (AID 2283639)
How it was run: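 Embryos from 5D wild-type adults exposed in plates; DMSO 0.64% v/v final. Sealed, light-protected, 28C, static to 120 hpf. Otic vesicle malformation recorded as binary endpoint; gain-of-signal fitted vs DMSO.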

[8] = Tanguay_ZF_120hpf_PE_legacy: (Legacy) Oregon State University Tanguay Lab 120 Hour Post-fertilization zebrafish Assay for Pericardial Edema (AID 2283640)
How it was run: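 Scoring was binary, by brightfield microscopy at 120 hpf, and skipped where mortality occurred. Wild-type embryos were kept under sealed, foil-covered static exposure at 28C in 0.64% (vol/vol) DMSO.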

[9] = Tanguay_ZF_120hpf_BRAI_legacy: (Legacy) Oregon State University Tanguay Lab 120 Hour Post-fertilization zebrafish Assay for Brain Malformation (AID 2283641)
How it was run: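 Binary brightfield scoring of brain malformation at 120 hpf in Tropical 5D larvae held under static exposure at 28C (0.64% v/v DMSO), non-mortality endpoints skipped if dead. Positive control: 5uM trimethyltin chloride; fit versus DMSO.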

[10] = Tanguay_ZF_120hpf_SOMI_legacy: (Legacy) Oregon State University Tanguay Lab 120 Hour Post-fertilization zebrafish Assay for Somite Malformation (AID 2283647)
How it was run: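 Binary somite-defect scoring at 120 hpf, omitted for embryos that died, in wild-type (Tropical 5D) zebrafish with chorion removed by pronase at 4 hpf; static exposure began 6 hpf, single embryos per well, 28C, 0.64% DMSO; fitted positive versus DMSO.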

[11] = Tanguay_ZF_120hpf_PFIN_legacy: (Legacy) Oregon State University Tanguay Lab 120 Hour Post-fertilization zebrafish Assay for Pectoral Fin Malformation (AID 2283648);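 further: each larva judged yes or no for fin defect by brightfield with dead larvae skipped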
How it was run: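 Tropical 5D wild-type embryos, dechorionated with pronase at 4 hpf, were placed singly in wells at 6 hpf and statically exposed until 120 hpf at 28C, sealed and dark, with 0.64% (vol/vol) final DMSO; pectoral fin malformation scored present/absent.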

[12] = Tanguay_ZF_120hpf_CFIN_legacy: (Legacy) Oregon State University Tanguay Lab 120 Hour Post-fertilization zebrafish Assay for Caudal Fin Malformation (AID 2283649)
How it was run: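 Binary brightfield scoring of caudal fin defects at 120 hpf after static, light-shielded exposure at 28C from 6 hpf. Tropical 5D embryos, chorion removed with pronase at 4 hpf, final DMSO 0.64%.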

[13] = Tanguay_ZF_120hpf_SWIM_legacy: (Legacy) Oregon State University Tanguay Lab 120 Hour Post-fertilization zebrafish Assay for Swim Bladder Malformation (AID 2283654);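 further: swim bladder malformation in each larva scored yes or no under brightfield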
How it was run: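 Dechorionated Tropical 5D wild-type embryos, placed singly from 6 hpf, were statically exposed at 28C to 120 hpf with 0.64% DMSO final; swim bladder malformation was scored present/absent by brightfield microscopy, gain of signal relative to DMSO controls.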

[14] = biological target: Cellular tumor antigen p53 (Homo sapiens) (UniProt P04637); assay: TOX21_p53_BLA_p5_ratio: Tox21 HCT-116 p53 Agonism Beta-lactamase Assay, Ratio, Phase 5 (AID 2283599)
Chain of Cellular tumor antigen p53 (Homo sapiens) (P04637 whole entry, looked up): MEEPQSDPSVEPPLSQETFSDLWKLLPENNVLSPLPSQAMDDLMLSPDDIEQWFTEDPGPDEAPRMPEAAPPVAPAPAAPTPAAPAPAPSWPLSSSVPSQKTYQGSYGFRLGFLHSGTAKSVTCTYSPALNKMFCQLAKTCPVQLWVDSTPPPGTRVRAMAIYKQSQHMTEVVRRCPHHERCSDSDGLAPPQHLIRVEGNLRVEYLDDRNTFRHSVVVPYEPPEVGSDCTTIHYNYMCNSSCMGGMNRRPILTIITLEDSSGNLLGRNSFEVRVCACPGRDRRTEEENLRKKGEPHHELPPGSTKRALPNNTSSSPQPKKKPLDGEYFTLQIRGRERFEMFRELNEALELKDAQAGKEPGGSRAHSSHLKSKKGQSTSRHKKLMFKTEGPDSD
How it was run: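 HCT-116 cells carrying a p53-inducible beta-lactamase reporter were seeded at 4000 cells/well and dosed after 5 h with compound in DMSO (217-fold dilution). After 16 h at 37C, CCF4-AM substrate was added for 2 h, and the 460/530 nm emission ratio was scored as gain-of-signal versus DMSO.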

[15] = TOX21_p53_BLA_p5_viability: Viability Assessment in the Tox21 HCT-116 p53 Agonism Beta-lactamase Assay, Phase 5 (AID 2283600)
How it was run: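 After the 460/530 nm beta-lactamase measurement, the wells received an ATP-detection luciferase reagent; signal was read 30 min later at RT. Compound treatment lasted 16 h on cells pre-incubated 5 h post-seeding.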

[16] = biological target: Cellular tumor antigen p53 (Homo sapiens) (UniProt P04637); assay: TOX21_p53_BLA_p4_ratio: Tox21 HCT-116 p53 Agonism Beta-lactamase Assay, Ratio, Phase 4 (AID 2283601)
How it was run: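 HCT116 cells carrying an inducible beta-lactamase reporter were plated at 4000 cells/well, rested 5 h, then exposed to compounds in DMSO (217-fold dilution) for 16 h at 37C. CCF4-AM substrate was loaded 2 h at room temperature; 460/530 nm emission ratio scored gain-of-signal versus DMSO.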

[17] = Tanguay_ZF_120hpf_PIG_legacy: (Legacy) Oregon State University Tanguay Lab 120 Hour Post-fertilization zebrafish Assay for Pigmentation Malformation (AID 2283650)
How it was run: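 Tropical 5D wild-type zebrafish embryos, dechorionated with pronase at 4 hpf, were exposed singly from 6 hpf to 120 hpf statically at 28C in sealed, dark plates with 0.64% DMSO; pigmentation scored present/absent by brightfield microscopy, fitted against DMSO.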

[18] = TOX21_p53_BLA_p4_viability: Viability Assessment in the Tox21 HCT-116 p53 Agonism Beta-lactamase Assay, Phase 4 (AID 2283597);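 further: hits lower the luminescence signal meaning cytotoxicity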
How it was run: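 Following a 16 h exposure at 37C, the treated HCT116 wells were first read for the FRET ratio. They were then lysed with CellTiter-Glo, and ATP luminescence was recorded after 30 min at room temperature.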

[19] = Tanguay_ZF_120hpf_CIRC_legacy: (Legacy) Oregon State University Tanguay Lab 120 Hour Post-fertilization zebrafish Assay for Circulatory Malformation (AID 2283651)
How it was run: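 Read-out: presence or absence of circulatory malformation at 120 hpf, scored by brightfield microscopy, fitted in the gain-of-signal direction against DMSO baseline. Wild-type 5D larvae were exposed from 6 hpf after enzymatic chorion removal.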

Measured: outcome

CCC(C)(CC)c1cc(NC(=O)c2c(OC)cccc2OC)on1
inactive: [1] | [2] | [3] | [4] | [5] | [6] | [7] | [8] | [9] | [10] | [11] | [12] | [13]

c1ccc(-c2ccccc2)cc1
inactive: [14] | [15] | [16] | [1] | [2] | [3] | [4] | [6] | [7] | [8] | [10] | [11] | [17] | [13]

CCOCCOC(C)=O
inactive: [18] | [14] | [15] | [16] | [2] | [3] | [5] | [7] | [8] | [9] | [10] | [11] | [12] | [17] | [19] | [13]

Cc1ccccc1[N+](=O)[O-]
inactive: [18] | [14] | [15] | [16] | [2] | [3] | [4] | [5] | [7] | [8] | [9] | [10] | [11] | [12] | [17] | [19] | [13]

CCSC(=O)N(CC)C1CCCCC1
inactive: [1] | [2] | [3] | [5] | [7] | [9] | [10] | [11] | [12] | [17] | [19] | [13]

Cc1ccccc1O
inactive: [18] | [14] | [16] | [1] | [2] | [4] | [5] | [7] | [8] | [9] | [10] | [11] | [12] | [17] | [19] | [13]

N#Cc1ccc(N(CC(N)=O)CC(F)(F)F)cc1C(F)(F)F
inactive: [18] | [14] | [15] | [1] | [2] | [3] | [4] | [5] | [7] | [8] | [9] | [11] | [12] | [17] | [13]

C1CC2OC2CC1C1CO1 (stereo unspecified)
inactive: [18] | [15] | [16] | [1] | [4] | [5] | [7] | [10] | [11] | [12] | [17] | [19] | [13]
